DT40 TDP1 CPT: qHTS for Inhibitors of human tyrosyl-DNA phosphodiesterase 1 (TDP1): qHTS in cells in presence of CPT | hit rate 12% among 420,000 | AID 686979, 2013 | chicken DT40 Tdp1-/-;hTDP1 cells + 20 nM CPT, ATP luminescence, 48 h | Potency, µM (titrated, usually from 46.2 µM), without a hit: at the top dose activity change, negative = growth inhibition, usual class: inhibitors; also: potency is read from the fitted curve at half-maximal effect; nearly all actives have a fitted effect of over 55% in size
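Cell growth measured by CellTiter-Glo luminescence after a minimum 48 h, 37 C compound exposure with 20 nM CPT in Tdp1-knockout DT40 cells stably expressing hTDP1, seeded 400/well; qHTS titration format.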
HT1080 IDH1KD tx: qHTS for induction of synthetic lethality in tumor cells producing 2HG: qHTS for the HT-1080-IDH1KD cell line. AID 686971, 2013. HT-1080 IDH1 knockdown viability, ATP luminescence, 48 h. Potency, µM (highest dose often 46.1 µM), inactives show at the highest dose activity, negative = toxicity, usual class: cytotoxic. hit rate 2% among 360,000;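 also: potency is read from the fitted curve at half-maximal effect; 0% = DMSO wells and -100% = cell-free medium wells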
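Viability of IDH1-knockdown HT-1080 fibrosarcoma cells was assessed by CellTiter-Glo after 48 h at 37 °C with titrated compound; concentration-effect curves were classified by fit quality and response size.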
HT1080-NT tox: qHTS for induction of synthetic lethality in tumor cells producing 2HG: qHTS for the HT-1080-NT fibrosarcoma cell line. HT-1080-NT fibrosarcoma viability, CellTiter-Glo ATP luminescence, 48 h. Potency, µM (titrated, usually from 46.1 µM), for the others: at the top dose activity, negative = less viability, hits mostly cytotoxic. hit rate 1.6% among 360,000. AID 686970, 2013;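 also: NT is the 2HG producing partner of a matched IDH1 knockdown line; potency is read from the fitted curve at half-maximal effect; 0% = DMSO-treated cells and -100% = media-only wells without cells; nearly all actives have a fitted effect of over 55% in size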
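HT-1080-NT fibrosarcoma cells (2HG-overproducing), 750 cells/well in RPMI with 5% FBS, dosed after 2 h and incubated 48 h at 37C. CellTiter-Glo luminescence normalized to DMSO and no-cell wells; concentration-response curves fitted and classed.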
IL1B secr inh: qHTS for Inhibitors of Inflammasome Signaling: IL-1-beta AlphaLISA Primary Screen; THP-1 LPS/ATP IL-1B secretion, AlphaLISA, 16 h; stronger effect = lower value; hit rate 4.7% among 360,000; activity change, % at 57.5 µM; in the data active = activity change below about -50%; inconclusive = mostly about -30% to -49%
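Secreted IL-1B measured by AlphaLISA bead assay after 16 h compound exposure of THP-1 cells; compounds (final up to 57.5 uM) added 1 h before LPS (250 ng/mL) and ATP (1.25 mM) stimulation; lower signal means less secretion.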
12-LOX inh: Primary qHTS assay for inhibitors of human arachidonate 12S-lipoxygenase (ALOX12): Round 2 | AID 1671190, 2021 | hit rate 1.1% among 580,000 | Potency, µM (titrated, usually from 108 µM), for the others: top-dose activity change, negative = inhibition, hits mostly inhibitors | Polyunsaturated fatty acid lipoxygenase ALOX12 (Homo sapiens), P18054 | purified 12hLO, xylenol orange hydroperoxide absorbance; also: potency is read from the fitted curve at half-maximal effect
Target sequence (P18054 whole entry, looked up): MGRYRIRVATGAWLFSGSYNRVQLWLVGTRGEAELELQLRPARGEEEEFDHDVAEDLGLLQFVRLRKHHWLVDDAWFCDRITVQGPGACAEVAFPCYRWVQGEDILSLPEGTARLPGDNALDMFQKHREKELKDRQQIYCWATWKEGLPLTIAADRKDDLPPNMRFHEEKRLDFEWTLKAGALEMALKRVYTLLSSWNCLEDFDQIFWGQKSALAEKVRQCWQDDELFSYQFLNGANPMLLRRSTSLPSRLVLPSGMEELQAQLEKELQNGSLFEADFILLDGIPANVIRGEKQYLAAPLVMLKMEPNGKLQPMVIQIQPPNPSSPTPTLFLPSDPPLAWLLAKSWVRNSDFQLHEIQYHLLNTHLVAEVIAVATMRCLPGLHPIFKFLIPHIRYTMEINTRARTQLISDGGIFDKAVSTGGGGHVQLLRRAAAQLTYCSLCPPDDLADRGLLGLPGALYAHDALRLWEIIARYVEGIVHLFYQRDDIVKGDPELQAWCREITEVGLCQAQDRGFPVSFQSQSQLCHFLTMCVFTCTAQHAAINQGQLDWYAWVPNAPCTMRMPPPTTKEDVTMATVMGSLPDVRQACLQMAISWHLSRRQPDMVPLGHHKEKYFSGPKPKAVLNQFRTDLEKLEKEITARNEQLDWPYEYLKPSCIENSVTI
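Hydroperoxide product was detected by ferrous iron/xylenol orange as the 573 to 405 nm absorbance ratio. Arachidonic acid at 40 uM (final) was turned over for 30 min at room temperature by 150 nM human 12hLO, pH 7.0 Hepes buffer, after 15 min compound preincubation.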
TDP1 cell noCPT: qHTS for Inhibitors of human tyrosyl-DNA phosphodiesterase 1 (TDP1): qHTS in cells in absence of CPT | hit rate 15% among 420,000 | AID 686978, 2013 | DT40 Tdp1-/- hTDP1 cells, no CPT, ATP luminescence, 48 h | Potency, µM (titrated, usually from 46.2 µM), inactives show at the highest dose activity change, negative = growth inhibition, hits mostly inhibitors; also: potency is read from the fitted curve at half-maximal effect; nearly all actives have a fitted effect of over 55% in size
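Chicken DT40 Tdp1-/- cells complemented with human TDP1, screened without camptothecin (DMSO vehicle only), 400 cells/well. Compounds pin-transferred, cells incubated at 37 °C for at least 48 hr. Growth read as ATP-dependent luminescence (CellTiter-Glo, 30 min at RT).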
Active calls of the source: *; ? = inconclusive; · = no result shown; [ ] = remark or other dose. The full list was thinned out, with hits kept by preference. Unless noted, calls follow the shape of the dose curve; as a rule, active = well fitted curve in the direction sought with a large enough effect; inconclusive = small, poorly fitted or top-dose-only effect, or another doubt; inactive = no such curve, though single readings can be large; an effect the other way counts as inactive or inconclusive. Unless noted, % is scaled to controls: 0 for no effect and ±100 for the full control effect.

SMILES	DT40 TDP1 CPT	HT1080 IDH1KD tx	HT1080-NT tox	IL1B secr inh	12-LOX inh	TDP1 cell noCPT
Cc1ccc(S(=O)(=O)NC(=O)NC2=NC(C)(C)N(c3ccc(Cl)c(Cl)c3)C(N)=N2)cc1	0.92µM*	1.6µM*	3.3µM*	16	?	1µM*
CCOc1cc(CNC(=O)C2COc3ccccc3C2)cc(OCC)c1OCC (stereo not drawn)	15µM*	·	·	·	10%	?
Cc1noc(C)c1-c1ccc2ncnc(NC3CC3)c2c1	?	·	·	·	?	21µM*
COc1ccccc1CN(C(=O)CCl)C(C(=O)NC1CCCCC1)c1ccncc1 (stereo not drawn)	17%	4%	7%	5	·	3%
O=C(Nc1cccc(C2=NCCN2)c1)Nc1cccc(C2=NCCN2)c1	9.2µM*	-21%	-3%	?	-9%	7.3µM*
CCCN(CCC)CCCNC(=O)C1CCCN(Cc2nc(-c3ccc(Cl)cc3)oc2C)C1 (stereo not drawn)	12µM*	·	·	·	-8%	9.2µM*
O=C(COc1cccc(NC(=O)c2ccccc2)c1)c1ccccc1	16µM*	-16%	-2%	-8	2%	?
O=C1N(C2CCNCC2)C(c2ccccc2)C12CCCC2 (stereo not drawn)	·	·	·	·	5%	·
CC(C)Cn1nc(C(=O)OCC(=O)Nc2ccccc2F)c2ccccc2c1=O	·	·	·	·	-19%	·
CC(=O)c1cc(-c2ccc(F)cc2)n(CCC(=O)Nc2cccnc2)c1C	0%	6%	0%	18	-5%	-17%
O=C(CN1CCN(S(=O)(=O)c2ccc(Cl)cc2)CC1)Nc1ccc2c(c1)OCCO2	?	-6%	-7%	-5	0%	15µM*
CN(CC(=O)Nc1ccccc1Cl)C(=O)CSc1nncn1C	-9%	0%	2%	6	-10%	7%
CCOC(=O)c1ccc(NC(=O)c2ncoc2-c2ccc(OC)cc2)cc1	·	·	·	·	-4%	·
COc1ccccc1C(=O)N1CCN(c2cc(C(F)(F)F)nc(C)n2)CC1	·	·	·	·	3%	·
Cc1ccc(Sc2cnc(N)nc2C)cc1	?	-4%	2%	-11	1%	16µM*
CCCN(Cc1nnc(-c2ccccc2Cl)o1)C(=O)c1cc(S(=O)(=O)N(C)C)ccc1Cl	·	·	·	·	-1%	·
COC(=O)[C@@]1(Cc2ccc(F)cc2)[C@H]2c3cc(C(=O)N4CCCC4)n(Cc4ccc(C)c(F)c4F)c3C[C@H]2CN1C(=O)c1ccccc1	?	?	?	0	-23%	23µM*
COc1ccc(-c2ccc(C(=O)NC3CCCCC3)c3occc23)c(C)c1	21µM*	?	?	-28	-6%	18µM*
Cc1ccc(C(=O)N2CCCCCNC(=O)[C@@H]3CCCC[C@@H]32)cn1	·	·	·	·	24%	·
NC(=O)C1(N2CCCCC2)CCN(Cc2ccc(F)cc2)CC1	-22%	-1%	7%	8	12%	-11%
CCN(CC)CCC(c1ccc2c(c1)OCO2)c1c(O)cc(OC)cc1OC (stereo not drawn)	21µM*	-15%	-6%	-26	-1%	18µM*
COCCN1C(=O)CS(=O)(=O)C12CCN(C(=O)Cc1cccc(F)c1)CC2	·	·	·	·	15%	·
CS(=O)(=O)c1cccc(OCCCN2CCC(C(O)(c3ccccc3)c3ccccc3)CC2)c1	·	·	·	·	-23%	·
COc1cc(CNCCc2ccccc2)ccc1OCc1ccc(Cl)nc1	?	?	-27%	-52*	-16%	?
COc1ccccc1-c1cc(C(=O)Nc2cccnc2)no1	0.46µM*	0.25µM*	0.32µM*	43	-4%	0.46µM*
SMILES	DT40 TDP1 CPT	HT1080 IDH1KD tx	HT1080-NT tox	IL1B secr inh	12-LOX inh	TDP1 cell noCPT
COc1ccc(/C=C(/C#N)c2nc(-c3ccc(Br)cc3)cs2)cc1	?	·	·	·	-18%	23µM*
O=C(Oc1cccc2cccnc12)c1cccs1	0.92µM*	6.5µM*	15µM*	123	?	0.82µM*
O=S(=O)(Nc1ccc(N2CCCCC2)cc1)c1ccc(F)cc1	16µM*	5%	3%	5	?	29µM*
CN(C)c1ccc(-c2nc(NCCc3cnc[nH]3)c3ccccc3n2)cc1	13µM*	·	·	·	-1%	?
COc1cccc(/C=N/n2c(C3CCCCC3)n[nH]c2=S)c1OC	?	2%	9%	0	15%	-22%
Cc1ccc(NC(=O)N2CC(C(=O)N(C)C)C3(CCOCC3)C2)cc1F (stereo not drawn)	·	·	·	·	11%	·
COc1cc2nc(N(CCCN(C)C)C(=O)c3ccc(S(=O)(=O)N4CCc5ccccc54)cc3)sc2cc1OC	?	?	?	-101*	?	16µM*
COc1ccc(-c2csc(NC(C)=O)n2)cc1OC	-30%	-3%	1%	?	3%	-22%
Cc1cc(Cl)ccc1C(=O)C1CCCN(C(=O)c2ccoc2)C1 (stereo not drawn)	?	-9%	-12%	-7	-3%	15µM*
COc1ccc(/C=C/C(=O)NC(=S)NNC(=O)c2cccs2)cc1	6.5µM*	?	?	64	-12%	4.6µM*
Nc1nc(Nc2ccccc2F)sc1C(=O)c1ccc(Cl)cc1	?	·	·	·	-13%	?
CSc1ccc(CCNC(=O)CCc2c(C)nc3cc(-c4ccccc4)nn3c2C)cc1	-23%	·	·	·	-7%	-24%
NS(=O)(=O)c1ccc(NC(=O)C2CCn3c(C(=O)c4ccccc4)ccc32)cc1 (stereo not drawn)	·	·	·	·	1%	·
C[C@@H](CN(C)C[C@H]1C(=O)O[C@@H]2C[C@@]3(C)CCC[C@]4(CO4)C3CC21)[C@H](O)c1ccccc1 (stereo partly drawn)	14%[9.04 µM]	·	·	·	8%	2%[9.04 µM]
O=C(Nc1nc(-c2cccs2)c(-c2cccs2)s1)C1CCCC1	16µM*	-18%	-1%	0	-29%	15µM*
COc1ccc(-c2cc(N3CCCC(NC(=O)Cc4ccc(OC)c(OC)c4)C3)n[nH]2)cc1 (stereo not drawn)	·	·	·	·	46%	·
O=C(C1CC1)N1CCCC2(Cc3ccccc3NC2=O)C1 (stereo not drawn)	·	·	·	·	50%[176 µM]	·

Screening data from PubChem BioAssay.
